Measured values from PubChem BioAssay (NCI).
The panel holds about 83,000 compounds, 20% with a hit somewhere; the sample as a whole holds those more often.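 A percent growth of 40 corresponds to 60% growth inhibition; 0 means no net growth; -100 means all cells died. Active threshold: below 10.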 Values without a mark were called inactive. Active and inactive are the calls of the source.

Assays:
Assay in all cases: NCI-60 one-dose screen, 48 h (100 = growth as untreated, 0 = no growth, -100 = all killed)
Conditions in all cases: 10 µM unless noted
NCI-H23 lung = test system: NCI-H23 lung
NCI-H226 lung = test system: NCI-H226 lung
NCI-H322M lung = test system: NCI-H322M lung
HOP-62 NSCLC = test system: HOP-62 NSCLC
NCI-H460 lung = test system: NCI-H460 lung
HOP-92 NSCLC = test system: HOP-92 NSCLC
NCI-H522 lung = test system: NCI-H522 lung
A549/ATCC NSCLC = test system: A549/ATCC NSCLC
786-0 renal = test system: 786-0 renal
COLO 205 colon = test system: COLO 205 colon

| SMILES | growth (NCI-H23 lung) | growth (NCI-H226 lung) | growth (NCI-H322M lung) | growth (HOP-62 NSCLC) | growth (NCI-H460 lung) | growth (HOP-92 NSCLC) | growth (NCI-H522 lung) | growth (A549/ATCC NSCLC) | growth (786-0 renal) | growth (COLO 205 colon) |
| --- | --- | --- | --- | --- | --- | --- | --- | --- | --- | --- |
| Cc1ccc(C(C)C)c(OCC(=O)O)c1 | 107% | 105% | 107% | 101% | 107% | 98% | 111% | 90.8% | 102% | 107% |
| COc1ccc(/C=N/NC(=O)COCC(=O)N/N=C/c2ccc(OC)cc2)cc1 | 107% | 99.5% | 113% | 117% | 107% | 92.5% | 107% | 98.3% | 106% | 111% |
| N#CCCN1C(=O)CCC1C(=O)O (stereo not given) | 109% | 113% | 112% | 119% | 107% | 109% | 85% | 103% | 107% | 115% |
| O=C(c1ccccc1O)N1CCCC1 | 99.3% | 94.5% | 101% | 89.7% | 105% | 94.5% | 76.1% | 74.9% | 95.9% | 103% |
| CC(C)c1ncc([N+](=O)[O-])n1C | 103% | 102% | 126% | 118% | 106% | 104% | 96.4% | 96.9% | 108% | 108% |
| CCNC(=O)OCCc1c2ccccc2nc2ccccc12 | 111% | 106% | 108% | 109% | 108% | 13.4% | 94.3% | 101% | 112% | 124% |
| O=C(O)C1CSC(c2ccccc2)N1 (stereo not given) | 95% | 97% | 98.8% | 89.5% | 98.5% | 111% | 79.4% | 100% | 112% | 84.6% |
| CCNc1ncnc2[nH]ncc12 | 114% | 98.9% | 96.1% | 103% | 106% | 101% | 113% | 107% | 105% | 114% |
| CC(=O)Oc1c(Cl)cccc1-c1ccccc1 | 111% | 98.9% | 92.7% | 103% | 102% | 94.8% | 94.3% | 89.9% | 104% | 111% |
| CC1(c2ccccc2)CO1 (stereo not given) | 108% | 109% | 125% | 97.2% | 115% | 95.7% | 99.2% | 103% | 102% | 114% |
| CNc1ccccc1C(N)=O | 99% | 103% | 97.3% | 95.9% | 108% | 110% | 98.1% | 97.4% | 101% | 115% |
| CCOC(=O)/C(C)=C\c1ccc(OC)c(OC)c1 | 98.1% | 100% | 101% | 105% | 102% | 93.6% | 107% | 101% | 95.5% | 105% |
| Nc1nc(N)nc(N2CCCCC2)n1 | 107% | 103% | 94.4% | 104% | 103% | 96.6% | 100% | 104% | 102% | 108% |
| CC(=O)N(C)N=Nc1ccc(C)cc1 | 95% | 97.7% | 92.3% | 95.8% | 116% | 100% | 92.9% | 113% | 99.9% | 115% |
| OCC1CCC(O)C(CO)N1 (stereo not given) | 110% | 104% | 113% | 101% | 107% | 119% | 103% | 94.2% | 109% | 95% |
| Nc1ccc(F)c(Cl)c1F | 103% | 91.3% | 110% | 112% | 101% | 80% | 108% | 113% | 101% | 118% |
| COc1ccc2c(ccc[n+]2C)c1 | 99.6% | 110% | 105% | 106% | 106% | 110% | 54.7% | 108% | 97.3% | 111% |
| CN(C)c1ccc(O)c2c1CC1CC3C(N(C)C)C(=O)C(C(N)=O)=C(O)C3(O)C(=O)C1=C2O (stereo not given) | 51.1% | 71% | 38.7% | 55% | 29.1% | 21.7% | 35.6% | 21.3% | 45.3% | 56.3% |
| N#C/C(=C\c1ccc(C#N)cc1)C(=O)c1ccccc1 | 86.8% | 95.5% | 97.4% | 103% | 116% | 86.3% | 91.4% | 98.4% | 94.2% | 123% |
| Cc1cc(=O)n(Nc2ccccc2)c(O)c1C#N | 97.4% | 94% | 92.4% | 86% | 105% | 102% | 100% | 106% | 101% | 104% |
| Oc1cc(O)c2c(c1)O[C@H](c1ccc(O)c(O)c1)[C@@H](O)C2 | 95.2% | 96.6% | 105% | 107% | 113% | 98.5% | 89.5% | 97% | 106% | 108% |
| Cn1c2ccccc2c2nnc(NCCCCO)nc21 | 84.3% | 83.9% | 99.3% | 81.6% | 100% | 84.1% | 95.3% | 92.6% | 98.8% | 103% |
| CC(=O)C1C(=O)C(=O)N(c2ccc(Cl)c(Cl)c2)C1=O (stereo not given) | 90.3% | 106% | 108% | 89.3% | 109% | 116% | 103% | 113% | 102% | 103% |
| N#Cc1ccc(OC(=O)Nc2cc(Cl)cc(Cl)c2)cc1 | -10.3% [100 µM] (active) | 1.99% [100 µM] (active) | -3.43% [100 µM] (active) | -13.7% [100 µM] (active) | 0.999% [100 µM] (active) | -35.9% [100 µM] (active) | -31.1% [100 µM] (active) | 4.72% [100 µM] (active) | 9.34% [100 µM] (active) | -85.9% [100 µM] (active) |
| Oc1ccc(N=Cc2ccc(OCc3ccccc3)cc2)cc1 | 95.5% | 102% | 93.8% | 109% | 104% | 97.5% | 90.8% | 112% | 99.4% | 103% |
| O=S(=O)(c1ccc(NC(=S)NCc2cccnc2)cc1)N1CCCCC1 | 87% | 86.7% | 91.4% | 83.1% | 63% | 86.2% | 19.1% | 65.2% | 93.8% | 63% |
| S=c1nc2[nH]c3ccccc3c2n[nH]1 | 96.3% | 83.1% | 98.9% | -1.58% (active) | 99.5% | 55.7% | 108% | 104% | 109% | 108% |
| CCC(=O)Oc1ccc2ccccc2c1 | 100% | 90.2% | 103% | 81% | 99.9% | 86.1% | 99.5% | 99.4% | 96.9% | 102% |
| CCOC(=O)CNC(=O)Sc1ccc(C(C)(C)C)cc1 | 98.1% | 87.2% | 79.6% | 122% | 102% | 138% | 69.6% | 109% | 102% | 119% |
| Cn1c(=O)c2[nH]c(CCCCC(=O)O)nc2n(C)c1=O | 114% | 118% | 101% | 108% | 116% | 88.9% | 96.2% | 103% | 114% | 103% |
